Measurements from PubChem BioAssay AID743361 (Molecular Libraries Program, Specialized Chemistry Center, …, 2014).
A number with no mark means an inactive call. Calls of active or inactive are those of the source. No rule for the calls is given here.

Assay: cell-free Rh123 fluorescence quenching read-out – biochemical, dry powder samples, uHTS hits, counter-screen for mtPTP inhibitor project, dose response (AID 743361)
Settings: Rhodamine 123 fluorescence quenching counterscreen

**Q.** Which IC50 does the source give for `COc1ccc(Cl)cc1S(=O)(=O)Nc1ccc(CCN2CCN(C)CC2)cc1` here?
**A.** > 100 µM

**Q.** Which IC50 does the source give for `COc1ccc(Cl)cc1S(=O)(=O)Nc1ccc(CN2CCCCC2)cc1` here?
**A.** > 100 µM

**Q.** With `O=S(=O)(Nc1ccc(CN2CCCCC2)cc1)c1ccc(F)c(Cl)c1` as the compound, how does the IC50 read?
**A.** > 100 µM

**Q.** For `O=S(=O)(Nc1ccc(CCN2CCCCC2)cc1)c1cc(Cl)cc(Cl)c1`, which IC50 is on record?
**A.** > 100 µM

**Q.** With `O=C(Nc1cccc(F)c1)c1cc(-c2cccc(O)c2)on1` as the compound, how does the IC50 read?
**A.** > 100 µM

**Q.** For `CN1CCN(Cc2ccc(NS(=O)(=O)c3ccc(F)c(Cl)c3)cc2)CC1`, which IC50 is on record?
**A.** > 100 µM

**Q.** With `COc1ccc(Cl)cc1C(=O)Nc1ccccc1` as the compound, how does the IC50 read?
**A.** > 100 µM

**Q.** Which IC50 does the source give for `COc1ccc(NC(=O)c2cc(-c3ccc(Cl)cc3)on2)cc1Cl` here?
**A.** > 100 µM

**Q.** With `O=C(Nc1ccc(Cl)cc1)c1cc(-c2ccccc2)on1` as the compound, how does the IC50 read?
**A.** > 100 µM

**Q.** Which IC50 does the source give for `COc1ccc(Cl)c(C(=O)Nc2ccc(CCN3CCOCC3)cc2)c1` here?
**A.** > 100 µM

**Q.** With `O=C(Nc1cccc(Cl)c1)c1cc(-c2cccc(O)c2)on1` as the compound, how does the IC50 read?
**A.** > 100 µM

**Q.** For `Cc1ccc(-c2cc(C(=O)Nc3cccc(Cl)c3)no2)cc1`, which IC50 is on record?
**A.** > 100 µM

**Q.** Which IC50 does the source give for `CC(C)C1CCN(CCCC(=O)c2ccc(Br)cc2)CC1` here?
**A.** 64.6 µM (active)

**Q.** Which IC50 does the source give for `COc1ccc(Cl)cc1C(=O)Nc1ccc(CN2CCOCC2)cc1` here?
**A.** > 100 µM
